For five compounds, composite z-score and z-score results are on record in PubChem BioAssay.

Calls of active or inactive are those of the source.

Assay [1] is described as follows: small molecules captured by biotinylated probe aFSTL3 – biochemical, small-molecule microarray, fluorescence 635/667, stem cell growth factor project, primary screen (AID 1064).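 Note: measures binding of the biotinylated anti-FSTL3 antibody to printed compounds.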 Conditions: higher = more signal.
Assay [2] can be described thus: binders from COS7 lysate, DM2A8 probe, primary screen, torsin A project, cell lysate, small-molecule microarray, fluorescence 635/667 (AID 1065). Conditions: higher = more signal, COS7 lysate expressing mutant human TOR1A.
Assay [3] in a line: small molecules captured by biotinylated probe aFGF2 – biochemical, small-molecule microarray, fluorescence 635/667, stem cell growth factor project, primary screen (AID 1067).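 Note: measures binding of biotinylated aFGF2 protein to printed compounds on slides; z-score merges feature fluorescence and signal-to-noise across triplicate slides.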 Conditions: higher = more signal.
The nature of assay [4]: small molecules captured by biotinylated probe aFGF10 – biochemical, small-molecule microarray, fluorescence 635/667, stem cell growth factor project, primary screen (AID 1071).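 Note: score merges 667 nm spot intensity and signal to noise from triplicate slides.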 Conditions: higher = more signal.
Assay [5] addresses Neurogenic locus notch homolog protein 2 (Homo sapiens) (UniProt Q04721). In words: small molecules binding Notch2 protein – biochemical, small-molecule microarray, 635 nm fluorescence, stem cell growth factors, primary screen (AID 1073). Conditions: higher = more signal.
The target of assay [6] is Pro-neuregulin-1, membrane-bound isoform (Homo sapiens) (UniProt Q02297). In words: small molecules binding neuregulin-1 protein – biochemical, small-molecule microarray, fluorescence 635/667, psychiatric disease protein project, primary screen (AID 1075).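 Note: score combines 667 nm spot fluorescence with signal to noise.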 Conditions: NRG1 binding, 635 nm fluorescence, higher = more signal.
Assay [7] has as its system Neuregulin-1 EGF-like domain. In words: small molecules binding NRG1 EGF domain – biochemical, small-molecule microarray, 635 nm fluorescence, primary screen (AID 1081).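 Note: binding of the protein to compounds printed on small-molecule microarray slides.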 Conditions: higher = more signal.
The nature of assay [8]: FRG1 expression reporter modulators in myotubes – cell-based, C2C12 myotubes, firefly/Renilla luciferase, luminescence, FRG1 inhibition for FSHD, primary screen (AID 1084). Conditions: FRG1 promoter luciferase, higher = more signal, called active from +8 up or from −8 down.
A short description of assay [9]: small molecules captured by biotinylated probe aFST – biochemical, small-molecule microarray, fluorescence 635/667, stem cell growth factor project, primary screen (AID 1086).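 Note: score merges 667 nm fluorescence with signal-to-noise of each printed compound spot.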 Conditions: higher = more signal.
Assay [10] is described as follows: binders of probe aHhip on microarray, primary screen, stem cell growth factor project, biochemical, small-molecule microarray, fluorescence 635/667 (AID 1087).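 Note: score merges spot fluorescence at 667nm with spot signal to noise ratio.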 Conditions: higher = more signal.
Assay [11] relates to PRMT1 (protein arginine N-methyltransferase 1). Description: small molecules binding arginine methyltransferase PRMT1 – biochemical, small-molecule microarray, 635 nm fluorescence, primary screen (AID 1088).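 Note: binding of Prmt1 protein to compounds spotted on small-molecule microarray slides.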 Conditions: higher = more signal.
A short description of assay [12]: growth effects on S. cerevisiae YJM789 – YJM789 clinical isolate, OD600, 24 h, basal, primary screen (AID 1089).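 Note: growth of clinical yeast isolate S. cerevisiae YJM 789 seeded 1000 cells per well; test concentration not given here.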 Conditions: higher = more signal, called active from +8 up or from −8 down.
A short description of assay [13]: S. pombe growth modifiers, basal conditions – strain 972, OD600, 24 h, no modulator, primary screen (AID 1090).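 Note: basal condition with compound alone and no growth modifier present; test concentration not given here.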 Conditions: S. pombe 972 growth, higher = more signal, called active from +8 up or from −8 down.
Assay [14] can be described thus: budding yeast growth modifiers under rapamycin – strain BY4716, OD600, 96 h, primary screen (AID 1091). Note: test concentration not given here. Conditions: S. cerevisiae BY4716 + rapamycin, higher = more signal, called active from +8 up or from −8 down.
Assay [15] addresses Torsin-1A-interacting protein 2 (Homo sapiens) (UniProt Q8NFQ8). In words: small molecules binding lysate-expressed LULL1 – cell lysate, human LULL1 lysate, 635/667 nm fluorescence, primary screen (AID 1092).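 Note: probe is lysate of COS7 cells overexpressing human LULL1; score merges per-feature 667 nm fluorescence with signal-to-noise.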 Conditions: small-molecule microarray, hLULL1 lysate binding, 635 nm fluorescence; higher = more signal.
Assay [16] in a line: optical density change of DRC41 E. coli – strain DRC41, OD650, 24 h, E. coli filamentation project, primary screen (AID 1093).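 Note: MC1000 strain lacking acrAB efflux and sulA so SOS filamentation is blocked; test concentration not given here.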 Conditions: E. coli DRC41 growth, higher = more signal, called active from +8 up or from −8 down.
Assay [17] is described as follows: probe aLefty2 binding to arrayed compounds – biochemical, biotinylated probe, 635/667 nm fluorescence, primary screen (AID 1094).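 Note: score merges spot fluorescence near 667 nm with spot signal-to-noise ratio.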 Conditions: small-molecule microarray, higher = more signal.
For assay [18], the system named is Noggin (protein binding on small-molecule microarray). In words: small molecules binding Noggin protein – biochemical, 635/667 nm fluorescence, primary screen (AID 1095).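 Note: score merges 667 nm feature fluorescence with signal to noise over triplicate slides.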 Conditions: 635 nm fluorescence, higher = more signal.
For assay [19], the target named is Neurogenic locus notch homolog protein 3 (Homo sapiens) (UniProt Q9UM47). Description: small molecules binding NOTCH3 protein – biochemical, 635/667 nm fluorescence, primary screen (AID 1096). Conditions: small-molecule microarray, 635 nm fluorescence, higher = more signal.
Chain of Neurogenic locus notch homolog protein 3 (Homo sapiens) (Q9UM47 whole entry, looked up): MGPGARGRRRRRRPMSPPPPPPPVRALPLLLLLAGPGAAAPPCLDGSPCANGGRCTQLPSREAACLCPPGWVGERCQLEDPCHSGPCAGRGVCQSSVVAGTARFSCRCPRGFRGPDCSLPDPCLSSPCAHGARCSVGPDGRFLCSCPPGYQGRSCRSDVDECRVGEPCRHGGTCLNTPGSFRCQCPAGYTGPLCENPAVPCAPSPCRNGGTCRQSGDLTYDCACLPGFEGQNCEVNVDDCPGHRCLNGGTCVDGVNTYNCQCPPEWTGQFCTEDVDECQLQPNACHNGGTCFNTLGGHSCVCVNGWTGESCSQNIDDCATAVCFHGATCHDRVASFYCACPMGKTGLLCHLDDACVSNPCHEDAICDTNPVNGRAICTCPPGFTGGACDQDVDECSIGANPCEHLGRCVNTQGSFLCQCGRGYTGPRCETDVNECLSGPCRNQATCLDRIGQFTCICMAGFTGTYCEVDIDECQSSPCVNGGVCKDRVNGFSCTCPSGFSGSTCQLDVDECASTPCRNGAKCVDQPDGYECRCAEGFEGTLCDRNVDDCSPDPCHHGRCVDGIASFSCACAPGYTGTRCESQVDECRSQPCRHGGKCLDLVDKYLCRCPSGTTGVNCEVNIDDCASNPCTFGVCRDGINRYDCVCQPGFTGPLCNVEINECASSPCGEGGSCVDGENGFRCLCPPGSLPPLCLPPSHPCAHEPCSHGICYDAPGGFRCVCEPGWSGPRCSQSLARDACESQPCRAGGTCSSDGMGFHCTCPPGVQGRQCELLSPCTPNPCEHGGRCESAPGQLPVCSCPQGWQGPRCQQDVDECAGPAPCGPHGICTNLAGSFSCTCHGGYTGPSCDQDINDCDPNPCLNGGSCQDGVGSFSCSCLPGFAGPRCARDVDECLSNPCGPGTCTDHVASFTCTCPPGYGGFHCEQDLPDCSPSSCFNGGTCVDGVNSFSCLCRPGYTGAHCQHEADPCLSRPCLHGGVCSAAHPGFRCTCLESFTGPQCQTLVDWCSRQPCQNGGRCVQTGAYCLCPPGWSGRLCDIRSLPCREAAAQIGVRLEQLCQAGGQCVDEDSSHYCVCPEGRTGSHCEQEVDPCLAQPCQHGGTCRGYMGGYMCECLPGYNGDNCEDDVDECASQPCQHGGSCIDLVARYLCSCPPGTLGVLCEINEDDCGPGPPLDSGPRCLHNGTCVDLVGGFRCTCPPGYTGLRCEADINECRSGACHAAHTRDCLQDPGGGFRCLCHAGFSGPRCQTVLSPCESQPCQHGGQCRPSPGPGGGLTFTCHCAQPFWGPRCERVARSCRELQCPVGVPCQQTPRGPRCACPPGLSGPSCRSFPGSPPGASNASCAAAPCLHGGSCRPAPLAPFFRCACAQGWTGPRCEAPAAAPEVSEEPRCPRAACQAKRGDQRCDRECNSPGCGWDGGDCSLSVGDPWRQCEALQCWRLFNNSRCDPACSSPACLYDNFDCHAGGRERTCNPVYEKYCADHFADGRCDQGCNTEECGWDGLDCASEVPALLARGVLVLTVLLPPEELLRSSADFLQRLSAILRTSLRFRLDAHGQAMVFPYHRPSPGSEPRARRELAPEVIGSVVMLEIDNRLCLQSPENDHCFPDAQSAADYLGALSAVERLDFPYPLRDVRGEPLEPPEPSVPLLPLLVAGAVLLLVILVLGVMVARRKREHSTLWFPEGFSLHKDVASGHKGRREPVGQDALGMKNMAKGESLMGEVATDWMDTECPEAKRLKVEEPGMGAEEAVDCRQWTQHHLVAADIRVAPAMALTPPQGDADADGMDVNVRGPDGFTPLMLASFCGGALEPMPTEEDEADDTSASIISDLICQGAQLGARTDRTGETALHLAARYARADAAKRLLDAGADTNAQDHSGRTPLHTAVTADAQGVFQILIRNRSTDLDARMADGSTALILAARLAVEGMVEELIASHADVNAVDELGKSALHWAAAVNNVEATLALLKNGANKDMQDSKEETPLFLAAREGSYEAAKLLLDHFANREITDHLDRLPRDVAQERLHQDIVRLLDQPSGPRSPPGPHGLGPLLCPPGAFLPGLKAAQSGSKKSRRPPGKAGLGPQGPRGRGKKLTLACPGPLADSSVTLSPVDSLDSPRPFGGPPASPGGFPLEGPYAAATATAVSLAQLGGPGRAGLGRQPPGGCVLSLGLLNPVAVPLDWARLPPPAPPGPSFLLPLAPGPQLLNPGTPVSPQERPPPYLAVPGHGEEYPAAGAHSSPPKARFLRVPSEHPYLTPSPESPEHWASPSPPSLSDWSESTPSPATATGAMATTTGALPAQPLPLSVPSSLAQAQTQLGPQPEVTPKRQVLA
The nature of assay [20]: probe aEGFR binding to arrayed compounds – biochemical, biotinylated probe, 635/667 nm fluorescence, primary screen (AID 1097).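 Note: probe is a biotinylated anti-EGFR antibody binding compounds printed on slides; score combines fluorescence near 667 nm and signal to noise of each spot.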 Conditions: small-molecule microarray, higher = more signal.

Chain of Neurogenic locus notch homolog protein 2 (Homo sapiens) (Q04721 whole entry, looked up, canonical isoform): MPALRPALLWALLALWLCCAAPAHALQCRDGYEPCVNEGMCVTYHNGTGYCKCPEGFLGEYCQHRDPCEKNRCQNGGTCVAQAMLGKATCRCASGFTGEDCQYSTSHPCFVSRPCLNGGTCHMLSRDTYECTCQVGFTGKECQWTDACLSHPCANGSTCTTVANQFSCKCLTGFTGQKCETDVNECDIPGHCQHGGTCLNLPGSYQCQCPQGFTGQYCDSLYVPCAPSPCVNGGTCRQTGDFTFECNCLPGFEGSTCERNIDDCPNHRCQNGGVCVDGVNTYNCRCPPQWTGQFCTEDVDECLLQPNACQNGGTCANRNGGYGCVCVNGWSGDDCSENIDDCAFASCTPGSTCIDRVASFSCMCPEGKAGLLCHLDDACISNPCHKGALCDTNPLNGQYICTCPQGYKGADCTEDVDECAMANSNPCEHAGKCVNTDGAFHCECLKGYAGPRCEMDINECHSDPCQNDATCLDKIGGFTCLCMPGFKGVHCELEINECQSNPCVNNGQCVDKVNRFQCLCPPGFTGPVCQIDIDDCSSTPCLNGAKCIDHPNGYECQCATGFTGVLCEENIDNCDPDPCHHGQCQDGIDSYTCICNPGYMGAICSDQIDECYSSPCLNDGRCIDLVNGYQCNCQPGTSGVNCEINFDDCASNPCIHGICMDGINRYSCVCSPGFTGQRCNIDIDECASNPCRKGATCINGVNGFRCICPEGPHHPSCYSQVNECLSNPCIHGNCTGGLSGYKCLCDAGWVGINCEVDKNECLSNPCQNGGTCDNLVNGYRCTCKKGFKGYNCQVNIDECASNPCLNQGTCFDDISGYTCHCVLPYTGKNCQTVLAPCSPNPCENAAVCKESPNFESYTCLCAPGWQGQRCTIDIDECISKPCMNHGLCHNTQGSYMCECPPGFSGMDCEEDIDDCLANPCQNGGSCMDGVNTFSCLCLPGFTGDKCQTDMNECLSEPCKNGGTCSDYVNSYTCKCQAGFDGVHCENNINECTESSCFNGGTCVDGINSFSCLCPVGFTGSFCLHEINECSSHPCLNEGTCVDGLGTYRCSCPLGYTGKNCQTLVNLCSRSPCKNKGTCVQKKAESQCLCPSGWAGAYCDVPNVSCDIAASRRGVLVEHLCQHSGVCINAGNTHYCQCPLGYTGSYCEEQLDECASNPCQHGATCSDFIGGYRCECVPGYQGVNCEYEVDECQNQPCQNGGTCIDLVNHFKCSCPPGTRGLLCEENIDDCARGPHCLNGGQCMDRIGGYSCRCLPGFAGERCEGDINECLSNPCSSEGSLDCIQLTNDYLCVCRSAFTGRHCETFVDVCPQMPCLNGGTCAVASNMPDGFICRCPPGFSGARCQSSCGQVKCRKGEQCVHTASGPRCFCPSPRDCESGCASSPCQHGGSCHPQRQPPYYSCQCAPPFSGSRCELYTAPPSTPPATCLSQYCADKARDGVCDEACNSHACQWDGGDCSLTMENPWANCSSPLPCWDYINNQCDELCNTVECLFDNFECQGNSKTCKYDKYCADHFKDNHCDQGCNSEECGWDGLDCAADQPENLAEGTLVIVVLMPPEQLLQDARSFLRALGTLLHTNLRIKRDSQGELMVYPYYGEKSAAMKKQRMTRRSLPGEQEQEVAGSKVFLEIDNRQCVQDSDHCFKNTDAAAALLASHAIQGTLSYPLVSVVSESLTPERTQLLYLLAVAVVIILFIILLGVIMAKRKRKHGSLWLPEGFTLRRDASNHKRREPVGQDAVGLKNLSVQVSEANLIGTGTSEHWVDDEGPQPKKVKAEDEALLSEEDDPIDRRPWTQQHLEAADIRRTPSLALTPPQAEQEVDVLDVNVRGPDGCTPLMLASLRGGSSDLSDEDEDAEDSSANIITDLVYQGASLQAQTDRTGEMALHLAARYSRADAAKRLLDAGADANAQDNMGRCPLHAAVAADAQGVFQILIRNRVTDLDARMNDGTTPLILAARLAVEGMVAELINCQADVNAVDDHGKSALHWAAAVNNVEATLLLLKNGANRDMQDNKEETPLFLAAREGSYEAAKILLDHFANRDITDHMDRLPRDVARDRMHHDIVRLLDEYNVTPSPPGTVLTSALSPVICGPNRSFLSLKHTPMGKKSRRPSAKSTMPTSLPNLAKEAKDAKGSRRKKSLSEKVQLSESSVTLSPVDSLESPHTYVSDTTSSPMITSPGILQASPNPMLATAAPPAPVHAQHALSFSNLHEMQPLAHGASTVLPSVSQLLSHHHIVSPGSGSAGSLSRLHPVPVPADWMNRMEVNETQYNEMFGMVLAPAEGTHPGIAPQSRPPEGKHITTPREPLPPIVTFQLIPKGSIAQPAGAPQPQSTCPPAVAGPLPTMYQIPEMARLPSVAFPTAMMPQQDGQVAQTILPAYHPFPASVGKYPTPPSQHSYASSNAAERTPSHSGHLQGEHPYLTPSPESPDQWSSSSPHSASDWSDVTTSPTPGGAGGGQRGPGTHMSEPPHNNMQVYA

As for `CC(C)N1CC=CC23O[C@@H]4C=CCOC(=O)[C@@H]4[C@H]2C(=O)N(C(C)CO)[C@@H]3C1=O` (stereo not given in full), the composite z-score in [1] was 0.377; in assay [2], -1.2; in assay [3], -0.071; in assay [4], -0.536; in [5], -1.11; in assay [6], 2.17. In addition, the composite z-score is 0.9 in assay [7]; -0.508 in assay [9]; -0.593 in assay [10]; -1 in [11]; -0.163 in assay [15]; 0.119 in assay [17]. In addition, the composite z-score is -1.03 in [18], -0.66 in assay [19] and -0.199 in assay [20]. The z-score in [8] was 0.106 (inactive); in assay [12] it was -0.741 (inactive); in assay [13], -0.06 (inactive); in assay [14] it was -0.0277 (inactive); in assay [16], -0.0334 (inactive).

Turning to `Cc1ccc(F)cc1S(=O)(=O)N[C@@H]1CCN(Cc2ccc(Oc3ccccc3)cc2)C1`, the composite z-score in [1] was -0.191; in [2], 0.45; in [3], -0.144; in [4], -0.3; in assay [5], -0.155; in [6], 0.0412. In addition, the composite z-score in [7] was -0.014; in [9] it was 0.0111; in assay [10] it was -0.34; in assay [11], -0.434; in [15], -0.367; in assay [17], -0.0073. In addition, the composite z-score in assay [18] is 0.966; in assay [19], 0.551; in assay [20], -0.0953. Further, the z-score is -1.9 (inactive) in [8]; -21.2 (active) in assay [12]; -21.4 (active) in [13]; -3.22 (inactive) in [14]; -14.1 (active) in [16].

On to `COC(=O)[C@@]1(Cc2ccc(F)cc2)[C@H]2c3cc(C(=O)N4CCCC4)n(CCF)c3C[C@H]2CN1C(=O)c1ccccc1`, for which the composite z-score in assay [1] is 0.999; in assay [2] it was 1.52; in assay [3] it was 0.856; in assay [4], 1.1; in assay [5], 1.55; in assay [6] it was 1.65. Further, the composite z-score in assay [7] is 1.29; in assay [9], 2.81; in assay [10] it was 2.09; in assay [11] it was -0.195; in assay [15], 3.13; in assay [17] it was 1.49. Besides, the composite z-score in assay [18] was -0.258; in assay [19] it was 1.13; in assay [20], 0.879. Further, the z-score in assay [8] is -0.533 (inactive); in [12], -0.496 (inactive); in assay [13] it was -0.202 (inactive); in [14], -0.0254 (inactive); in assay [16], 0.164 (inactive).

For `Cc1ccc(S[C@]2(C(=O)NCC(C)C)CC(=O)N(Cc3ccccc3Cl)[C@@H]2c2ccc(CO)cc2I)cc1`, the composite z-score is 0.699 in [1]; 1.65 in assay [2]; -0.0818 in [3]; 0.452 in [4]; -1.11 in [5]; 1.54 in [6]. Besides, the composite z-score is 1.36 in [7]; -0.414 in assay [9]; -0.0645 in assay [10]; 0.939 in assay [11]; 1.8 in assay [15]; 0.225 in [17]. Also, the values for the composite z-score in assay [18], in assay [19] and in assay [20] were -1.08, -0.309 and -0.304, respectively. Further, the z-score is -1.45 (inactive) in assay [8]; -1.38 (inactive) in assay [12]; -1.87 (inactive) in [13]; 0.0522 (inactive) in assay [14]; -0.712 (inactive) in assay [16].

On to `C[C@@H]1ON(c2ccc(C(=O)OC(C)(C)C)cc2)[C@H](c2ccc(Br)cc2)[C@H]1C(=O)N1C(=O)OC[C@H]1Cc1ccccc1`, for which the composite z-score in assay [1] is -0.312; in assay [2] it was 0.155; in assay [3], 0.0333; in [4], 0.552; in [5] it was 1.52; in assay [6], 1.05. Also, the composite z-score in assay [7] is 1.11; in [9], 0.492; in assay [10] it was -0.0618; in assay [11], 1.53; in assay [15], 2.22; in [17], 0.149. The composite z-score in [18] stood at 0.633; in [19] it was 1.08; in assay [20], 0.0338. Also, the z-score is 0.002 (inactive) in assay [8]; 0.689 (inactive) in [12]; 0.716 (inactive) in assay [13]; 0.71 (inactive) in assay [14]; 0.425 (inactive) in assay [16].
